EPAC1 ag – qHTS for Agonist of cAMP-regulated guanine nucleotide exchange factor 3 (EPAC1): primary screen; EPAC1 agonist qHTS, biochemical assay; response scale: 100% = response to 6.5 mM cAMP; AID 720707, 2013; Potency, µM (top dose mostly 154 µM), for inactives: top-dose activation, most hits filed as activators; actives 0.073% (n = 360,000); also: nearly all actives have a fitted effect of over 60% in size
Target sequence (O95398 whole entry, looked up): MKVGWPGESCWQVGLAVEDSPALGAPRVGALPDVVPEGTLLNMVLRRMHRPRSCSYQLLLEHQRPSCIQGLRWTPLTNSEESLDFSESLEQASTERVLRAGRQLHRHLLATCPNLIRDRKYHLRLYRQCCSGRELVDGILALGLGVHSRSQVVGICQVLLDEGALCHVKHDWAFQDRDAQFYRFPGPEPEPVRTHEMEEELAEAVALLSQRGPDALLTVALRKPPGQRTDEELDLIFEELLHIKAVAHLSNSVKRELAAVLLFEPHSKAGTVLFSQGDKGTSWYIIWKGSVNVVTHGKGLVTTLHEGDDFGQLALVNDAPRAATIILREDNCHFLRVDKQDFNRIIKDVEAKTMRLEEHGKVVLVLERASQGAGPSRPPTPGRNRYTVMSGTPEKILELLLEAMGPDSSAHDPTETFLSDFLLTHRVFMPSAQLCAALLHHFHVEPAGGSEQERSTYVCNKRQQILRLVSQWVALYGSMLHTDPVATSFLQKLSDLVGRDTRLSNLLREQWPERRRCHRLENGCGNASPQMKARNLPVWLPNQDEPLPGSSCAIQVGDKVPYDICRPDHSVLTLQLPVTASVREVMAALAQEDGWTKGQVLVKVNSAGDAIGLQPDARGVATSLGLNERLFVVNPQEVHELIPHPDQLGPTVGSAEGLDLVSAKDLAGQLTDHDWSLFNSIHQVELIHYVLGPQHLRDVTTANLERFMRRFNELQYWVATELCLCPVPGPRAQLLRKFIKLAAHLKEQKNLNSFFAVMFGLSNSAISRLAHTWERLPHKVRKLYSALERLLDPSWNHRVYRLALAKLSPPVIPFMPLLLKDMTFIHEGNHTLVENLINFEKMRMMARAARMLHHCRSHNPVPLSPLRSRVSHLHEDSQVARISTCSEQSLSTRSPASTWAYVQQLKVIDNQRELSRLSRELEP
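Nucleotide exchange by EPAC1 (100 nM) on Rap1B–BODIPY-GDP (250 nM) in the presence of 50 uM GDP is tracked fluorescently at 480/540 nm over 30 min. Signals are normalized to a 6.5 mM cAMP control.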
EPAC1 antag – qHTS for Antagonist of cAMP-regulated guanine nucleotide exchange factor 3 (EPAC1): primary screen | Rap guanine nucleotide exchange factor 3 (Homo sapiens), O95398 | EPAC1 GEF assay, Rap1b-BODIPY-GDP exchange fluorescence | Potency, µM (titrated, usually from 115 µM), for the others: at the top dose activity change, negative = inhibition, hits mostly inhibitors | actives 0.14% (n = 360,000) | AID 720709, 2013;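 also: plate controls were vehicle for no effect and positive control for full effect; nearly all actives have a fitted effect of over 50% in size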
Rango complex inh – qHTS Assay for Inhibitors of Rango (Ran-regulated importin-beta cargo) - Importin beta complex formation. actives 0.031% (n = 340,000). AID 540263, 2011. Rango CFP/YFP FRET sensor + importin beta, 45 min. Potency, µM (series often up to 92.2 µM), inactives show at the highest dose inhibition of complex formation. Importin subunit beta-1 (Homo sapiens), Q14974; calls by dose curve;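 also: 0% = DMSO wells and 100% = buffer wells lacking importin beta; nearly all actives have a fitted effect of over 15% in size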
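Inhibition scored from the CFP 486 nm/YFP 530 nm FRET ratio 45 min after adding 0.125 microM importin beta to 50 nM Rango biosensor preincubated 5 min with compound (room temperature, PBS with DTT, Tween-20, BSA). No-importin wells as positive control.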
EPAC2 ag – qHTS for Agonist of cAMP-regulated guanine nucleotide exchange factor 4 (EPAC2): primary screen; Potency, µM (titrated, usually from 154 µM), without a hit: top-dose activation, actives largely listed as activators; actives 0.079% (n = 360,000); EPAC2 activation, biochemical qHTS; response scale: 100% = 6.5 mM cAMP response; Rap guanine nucleotide exchange factor 4 (Homo sapiens), Q8WZA2; also: nearly all actives have a fitted effect of over 50% in size
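Compounds were added across a concentration range to EPAC2 (100 nM), RAP1B-BODIPY-GDP (250 nM) and GDP (50 uM). After 5 min at room temperature, fluorescence was recorded at 5-min intervals for 30 min.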
Rango release inh – qHTS Assay for Inhibitors of RanGTP induced Rango (Ran-regulated importin-beta cargo) - Importin beta complex dissociation; actives 0.071% (n = 340,000); Biochemical FRET Rango-importin beta, RanGTP-induced dissociation; Potency, µM (top dose mostly 46.1 µM), inactives show at the top dose activity change, negative = inhibition; Snurportin-1 (Homo sapiens) + GTP-binding nuclear protein Ran (Homo sapiens) + Importin …; calls by dose curve; also: % of control where 0% means no effect; nearly all actives have a fitted effect of over 45% in size
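Compounds preincubate 5 min with complex of recombinant Rango and importin beta in PBS with 1 mM DTT. Ran (0.6 uM) loaded with 2 mM GTP plus 0.2 uM RCC1 starts dissociation; FRET is recorded 45 min later.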
EPAC2 antag – qHTS for Antagonist of cAMP-regulated guanine nucleotide exchange factor 2 (EPAC2): primary screen; actives 0.18% (n = 360,000); Rap guanine nucleotide exchange factor 4 (Homo sapiens), Q8WZA2; Potency, µM (series often up to 114 µM), for the others: at the highest dose activity, negative = inhibition, hits mostly inhibitors; EPAC2 GEF exchange of Rap1B-BODIPY-GDP, fluorescence; also: % is scaled to controls: 0 for no effect and ±100 for the full control effect; nearly all actives have a fitted effect of over 45% in size
* = called active by the depositor; u = inconclusive; x = no result given; [ ] = dose if it differs, or a comment. The list is not random: actives were taken first. Their share in the collection is about 0.43%. Unless noted, calls follow the shape of the dose curve; as a rule, active = well fitted curve in the direction sought with a large enough effect; inconclusive = small, poorly fitted or top-dose-only effect, or another doubt; inactive = no such curve, though single readings can be large; an effect the other way counts as inactive or inconclusive. Potency is read from the fitted curve at half-maximal effect.

SMILES	EPAC1 ag	EPAC1 antag	Rango complex inh	EPAC2 ag	Rango release inh	EPAC2 antag
Cc1cc(/C=C(\C#N)C(=O)NCc2ccccc2)cc(C)c1O	-1%	-14%	u	6%	6.5µM*	0%
CCOC(=O)c1c(-n2cnnn2)sc2c1CCCC2	15%	-8%	3%	1%	32%	4%
COc1cc(/C=C2/C(=N)N3C(=NC2=O)SN=C3S(C)(=O)=O)ccc1OS(=O)(=O)c1ccc(C)cc1	-4%	50µM*	u	1%	u	u
Cc1ccc(S(=O)(=O)N2[C@@H](c3ccc(Br)cc3)C(C(=O)O)=CC[C@H]2c2ccc(C(C)C)cc2)cc1	3%	56µM*	0%	5%	-2%	u
CNC(=O)c1c(NC(=O)c2ccc(S(=O)(=O)N(C)c3ccccc3)cc2)sc2c1CCN(C(C)C)C2	12%	7%	u	u	u	4%
CCc1nc2ccc(C(=O)NCCCN3CCCC3=O)cn2c1N(C)C(=O)COc1ccccc1	-4%	14%	x	5%	x	9%
CCc1c(-c2ccc(Br)cc2)ncn1Cc1cccc(-c2ccccc2)c1	3%	-7%	x	6%	x	u
CC1=CC2=C(C=O)C(=O)C(C)(O)C(O)C2=CO1 (stereo not given)	-64%	u	x	-68%	x	50µM*
CC(C)N1CCc2c(sc(NC(=O)c3ccc(S(=O)(=O)N4CCOCC4)cc3)c2C#N)C1	-4%	-9%	u	100µM*	u	20%
CN1CCN(C(=O)C[C@H]2CC[C@H]3[C@@H](COC[C@@H](O)CN3C(=O)C3CCCC3)O2)CC1	9%	-8%	x	9%	x	2%
Cc1ccc([C@@H]2CC=C(C(=O)O)[C@H](c3ccc(Br)cc3)N2S(=O)(=O)c2ccc(C)cc2)cc1	-21%	-16%	0%	-2%	0%	u
CC(C)(C)c1ccc(C(=O)N2CCC2(C)C(=O)NCCC#N)cc1 (stereo not given)	-3%	-5%	x	-1%	x	13%
COc1ccccc1NC(=O)c1c(NC(=O)c2ccco2)sc2c1CCC2	-8%	-2%	u	6%	21µM*	3%
COc1ccccc1NC(=O)c1cc(OC)c(OC)cc1[N+](=O)[O-]	9%	-2%	0%	19%	12%	8%
CSC12CCCN(CCC(C(C)(C)C)C1)C2=O (stereo not given)	3%	-17%	x	4%	x	-17%
CCc1ccc([C@@H]2CC=C(C(=O)O)[C@H](c3ccc(C(C)(C)C)cc3)N2S(=O)(=O)c2ccc(C)cc2)cc1	-33%	45µM*	-2%	-15%	-3%	56µM*
Oc1ccc(Cl)cc1CNc1cccc2cccnc12	-16%	-16%	-4%	10%	1%	56µM*
COc1ccccc1/C=C1\NC(=S)N(CC2CCCO2)C1=O (stereo not given)	9%	-17%	4%	11%	u	-1%
CCOc1ccc(/C=C2\SC(=S)NC2=O)cc1OC	5%	u	-3%	3%	-13%	13µM*
CC(=O)N1CCC(C(=O)N2c3ccccc3N=C(c3ccc(C(F)(F)F)cc3)C2C(=O)NC(C)C)CC1 (stereo not given)	1%	-8%	x	5%	x	0%
O=C(O)c1cccc(CN2C(=O)c3ccccc3C2=O)c1	-1%	-21%	17%	15%	-4%	3%
COC(=O)c1c(C)cc(O)cc1O	-14%	-14%	-2%	4%	3%	-2%

Bioassay records from PubChem.
